Screening results from PubChem BioAssay.
HepG2 viability = qHTS for Inhibitors of TGF-b: Cytotox Counterscreen | HepG2 CAGA-GFP viability, ATP luminescence, 18 h | Potency, µM (titrated, usually from 46.1 µM), usual class: cytotoxic | 410,000 tested, 0.76% active | AID 588856, 2011
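CellTiter-Glo luminescence gave cytotoxicity after 18 hours at 37 degrees C. The cells were HepG2 CAGA-GFP in 1% FBS DMEM, stimulated with 500 pg/mL TGF-beta after compound addition. %Activity was normalised to no-cell wells (complete cell-killing) and DMSO (no toxicity), and curves were fitted and classified.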
IL-1B inflam inh = qHTS for Inhibitors of Inflammasome Signaling: IL-1-beta AlphaLISA Primary Screen; THP-1 LPS/ATP IL-1B secretion, AlphaLISA, 16 h; hits give low values; activity change, % at 57.5 µM; 360,000 tested, 4.7% active; in the data active = activity change below about -50%; inconclusive = mostly about -30% to -49%
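Secreted IL-1B measured by AlphaLISA bead assay after 16 h compound exposure of THP-1 cells; compounds (final up to 57.5 uM) added 1 h before LPS (250 ng/mL) and ATP (1.25 mM) stimulation; lower signal means less secretion.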
TDP1 cell CPT = qHTS for Inhibitors of human tyrosyl-DNA phosphodiesterase 1 (TDP1): qHTS in cells in presence of CPT; AID 686979, 2013; chicken DT40 Tdp1-/-;hTDP1 cells + 20 nM CPT, ATP luminescence, 48 h; 420,000 tested, 12% active; Potency, µM (series often up to 46.2 µM), hits mostly inhibitors; also: nearly all actives have a fitted effect of over 55% in size
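Cell growth measured by CellTiter-Glo luminescence after a minimum 48 h, 37 C compound exposure with 20 nM CPT in Tdp1-knockout DT40 cells stably expressing hTDP1, seeded 400/well; qHTS titration format.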
DT40 TDP1 no CPT = qHTS for Inhibitors of human tyrosyl-DNA phosphodiesterase 1 (TDP1): qHTS in cells in absence of CPT; Potency, µM (top dose mostly 46.2 µM), most hits filed as inhibitors; AID 686978, 2013; 420,000 tested, 15% active; DT40 Tdp1-/- hTDP1 cells, no CPT, ATP luminescence, 48 h; also: nearly all actives have a fitted effect of over 55% in size
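Chicken DT40 Tdp1-/- cells stably complemented with human TDP1 were seeded at 400 cells/well with DMSO in place of 20 nM camptothecin. After compound pinning, cells grew at least 48 hr at 37 °C; viability read by CellTiter-Glo luminescence.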
TGFb inhibitor = qHTS for Inhibitors of TGF-b; Potency, µM (doses to about 46.1 µM), most hits filed as inhibitors; 410,000 tested, 1.2% active; HepG2 CAGA-GFP TGF-b/SMAD3 reporter, GFP fluorescence, 18 h; TGF-beta stimulated, 500 pg/mL final; AID 588855, 2011; also: nearly all actives have a fitted effect of over 65% in size
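TGF-beta reporter screen: HEPG2 CAGA-GFP, 1% FBS, 500 pg/mL TGF-beta final, 18 h; per-cell GFP summed per well; curves fitted and categorized by class.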
TDP1 inh = qHTS Assay for Inhibitors of Tyrosyl-DNA Phosphodiesterase (TDP1); 350,000 tested, 0.28% active; Tyrosyl-DNA phosphodiesterase 1 (Homo sapiens), Q9NUW8; Potency, µM (series often up to 130 µM), actives largely listed as inhibitors; recombinant TDP1, AlphaScreen DNA substrate cleavage; also: nearly all actives have a fitted effect of over 40% in size
Target sequence (Q9NUW8 whole entry, looked up): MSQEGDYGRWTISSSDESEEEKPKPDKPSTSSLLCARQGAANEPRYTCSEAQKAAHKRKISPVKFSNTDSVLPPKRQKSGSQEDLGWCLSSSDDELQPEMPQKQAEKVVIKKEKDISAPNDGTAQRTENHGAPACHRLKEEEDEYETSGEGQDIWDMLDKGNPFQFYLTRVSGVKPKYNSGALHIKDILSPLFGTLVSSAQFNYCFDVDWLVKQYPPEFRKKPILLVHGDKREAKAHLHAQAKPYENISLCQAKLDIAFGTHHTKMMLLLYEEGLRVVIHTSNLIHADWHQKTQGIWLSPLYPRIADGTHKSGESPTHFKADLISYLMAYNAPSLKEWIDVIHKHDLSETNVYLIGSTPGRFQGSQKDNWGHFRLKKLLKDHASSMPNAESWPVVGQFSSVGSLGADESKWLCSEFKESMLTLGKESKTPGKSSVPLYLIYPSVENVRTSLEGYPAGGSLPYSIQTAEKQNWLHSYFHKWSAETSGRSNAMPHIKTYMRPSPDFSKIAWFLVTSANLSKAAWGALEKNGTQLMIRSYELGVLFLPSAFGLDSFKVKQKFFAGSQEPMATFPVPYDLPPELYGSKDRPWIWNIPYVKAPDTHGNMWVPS
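Tdp1 1 nM final; 15 min RT w/ cpd; substrate 15 nM, 5 min; beads 10 ug/ml, 10 min; AlphaScreen read. Neg ctrl: no enzyme.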
Large screens that a line does not name were inactive. Sampled rows, rich in hits. Any-hit rate of the full collection: about 19%. Unless noted, calls follow the shape of the dose curve; as a rule, active = well fitted curve in the direction sought with a large enough effect; inconclusive = small, poorly fitted or top-dose-only effect, or another doubt; inactive = no such curve, though single readings can be large; an effect the other way counts as inactive or inconclusive.

COc1ccc(/C=C(\C#N)C(=O)NCc2ccccc2)cc1	none (no result: TDP1 inh)
Cc1cn(C2CC(N=[N+]=[N-])C(CO)O2)c(=O)[nH]c1=O (stereo not given)	TDP1 cell CPT inconclusive, DT40 TDP1 no CPT inconclusive (no result: HepG2 viability, IL-1B inflam inh, TGFb inhibitor)
COc1cc(=O)n2c(c1C(=O)N(C)Cc1nccs1)CCN(Cc1ccc(F)c(F)c1)CC2	TDP1 cell CPT inconclusive (no result: HepG2 viability, IL-1B inflam inh, TGFb inhibitor, TDP1 inh)
COc1ccc(NC(=O)c2ccc3c(c2)NC(=O)CS3)cc1	IL-1B inflam inh inconclusive
CCc1nn2c(=O)cc(COC(=O)c3ccc(NC(=O)COc4ccc(C)cc4)cc3)nc2s1	TDP1 cell CPT inconclusive, DT40 TDP1 no CPT 16µM (no result: IL-1B inflam inh)
CC1=C(C(=O)Nc2ccc(F)cc2F)C2(CCCCCC2)OC1=O	none (no result: IL-1B inflam inh)
C=CCNC(=O)c1cc(-c2ccccc2)sc1N	TDP1 cell CPT inconclusive, DT40 TDP1 no CPT inconclusive (no result: HepG2 viability, TGFb inhibitor, TDP1 inh)
CCOC(=O)c1cnc2cc(C(F)(F)F)ccc2c1N1CCN(c2cccc(Cl)c2)CC1	TDP1 cell CPT inconclusive, DT40 TDP1 no CPT 23µM (no result: IL-1B inflam inh)
COc1ccc(NC(=O)N(Cc2cc3cc(OC)ccc3[nH]c2=O)CC2CCCO2)cc1 (stereo not given)	TDP1 cell CPT inconclusive, DT40 TDP1 no CPT inconclusive
Cc1ccc2[nH]c3c(NCc4ccco4)ncnc3c2c1	TDP1 cell CPT 23µM, DT40 TDP1 no CPT 18µM, TGFb inhibitor inconclusive
C=CCOC(=O)C1=C[C@@H](c2ccccc2)[C@H](CCCO)[C@@H](OCC)O1	TDP1 cell CPT 14.6µM, DT40 TDP1 no CPT inconclusive
CC(NC(=O)c1sc2ncccc2c1-n1cccc1)c1ccccc1 (stereo not given)	TDP1 cell CPT inconclusive, DT40 TDP1 no CPT 23µM (no result: IL-1B inflam inh)
Cc1ccc(Cn2c(=O)c3ccccc3n3c(SCC(=O)N4CCCCC4C)nnc23)cc1 (stereo not given)	TDP1 cell CPT 18.4µM, DT40 TDP1 no CPT 16.4µM
N/C(=C\C(=O)c1cc(Cl)ccc1O)C(Cl)(Cl)Cl	TDP1 cell CPT 3.7µM, DT40 TDP1 no CPT 3.3µM, TGFb inhibitor 10µM
Cn1ncc2c(Nc3cc(C(F)(F)F)ccc3Cl)ncnc21	TDP1 cell CPT inconclusive, DT40 TDP1 no CPT inconclusive (no result: IL-1B inflam inh)
COc1ccc(-c2nc3ccccc3n2Cc2ccc(C(C)C)cc2)cc1	TGFb inhibitor inconclusive (no result: IL-1B inflam inh, TDP1 cell CPT, DT40 TDP1 no CPT)
Cc1ccc(CNC(=O)c2ccc(-n3cccc3)cc2)cc1	TDP1 inh 13µM
Cc1ccc(N2CCN(C(=O)C(=O)c3ccc(F)c(F)c3)CC2)cc1	none (no result: HepG2 viability, TGFb inhibitor, TDP1 inh)
NC(=O)CC(NC(=O)c1cccc(Br)c1)c1ccc(NC2CCCCCCC2)c([N+](=O)[O-])c1 (stereo not given)	TDP1 cell CPT inconclusive, DT40 TDP1 no CPT 16µM, TGFb inhibitor inconclusive (no result: TDP1 inh)
CCOc1cccc(-c2c(C(=O)N/N=C/c3ccsc3)nnn2-c2nonc2N)c1	none
CC(=O)c1ccc(OCC(O)Cn2nnc3ccccc32)cc1 (stereo not given)	TDP1 cell CPT inconclusive
COc1ccc(OC)c(NC(=O)C2CCCN(S(=O)(=O)c3cccc4cccnc34)C2)c1 (stereo not given)	IL-1B inflam inh inconclusive, TDP1 cell CPT inconclusive, DT40 TDP1 no CPT 13µM, TGFb inhibitor inconclusive
